The panel holds about 83,000 compounds, 20% with a hit somewhere; the sample as a whole holds those more often.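 Assay: single dose, 48 h. Readout: percent growth (0 = no net growth; negative = cell death). Active: <10.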 A number with no mark means an inactive call. Calls of active or inactive are those of the source.
Tested on: MDA-MB-468 breast
Experiment: NCI-60 one-dose screen, 48 h (100 = growth as untreated, 0 = no growth, -100 = all killed)
Conditions: 10 µM unless noted

SMILES	growth
O=C(/C=C(/C=C/c1ccc2[nH]ccc2c1)OB(F)F)/C=C/c1ccc2[nH]ccc2c1	-57% (active)
COc1ccc(/C=C/C(=O)c2cccc(B(O)O)c2)cc1O	34.9%
COc1cc([C@@H]2c3cc4c(cc3[C@H](O)[C@H]3COC(=O)[C@H]23)OCO4)cc(OC)c1OC	-17.5% (active)
CNc1nnc2n(-c3ccccc3)c(=O)c3cnn(-c4ccccc4)c3n12	103%
COC(=O)[C@]12CC[C@@H](C)[C@H](C)[C@@H]1C1=CC[C@@H]3[C@@]4(C)C(C=O)=C[C@@](C)(COC(=O)c5ccco5)[C@@H]4C(=O)C[C@@]3(C)[C@]1(C)CC2	9.8% (active)
CCc1c(Cl)nc(N)nc1Nc1ccc(C)c(C)c1	83.2%
O=C(Nc1ccc2ncnc(Nc3ccc(Oc4cccc(F)c4)c(Cl)c3)c2c1)c1ccc(CN2CCOCC2)cc1	18.8%
Cc1c(Cl)cccc1S(=O)(=O)Nc1ccc2c(c1)C(=O)N(C1CCC(=O)NC1=O)C2=O (configuration not stated)	27.2%
Cc1cc(=O)[nH]n1-c1cc(Cl)ccc1N	110%
NS(=O)(=O)c1ccc(Nc2nc(SCC(=O)c3ccc(Cl)cc3)nc3c2CCCC3)cc1	57.9%
CCN1C(=S)N(CC)C2Nn3c(s/c(=C4\C(=O)N(C)c5ccccc54)c3=O)=NC21 (configuration not stated)	11.7%
CC(=O)c1c(C)[nH]c(-c2nc3ccc(N4CCN(C)CC4)cc3[nH]2)c1-c1ccc(N(C)C)cc1	21%
COc1ccc2[nH]c(C(=O)N3CCN(C(=O)OCc4ccc5c(Br)cc(Br)c(O)c5n4)CC3)cc2c1	-80.5% (active)
COc1cc(OC)c(/C=C/C(=O)c2ccc(Nc3ncnc4ccccc34)cc2)c(OC)c1	-34.8% (active)
Cc1nn2c(/C=C3/C(=O)Nc4cc(Cl)ccc43)c(-c3ccccc3)nc2s1	11%
O=c1c2cc(F)ccc2sc2c(N3CCNCC3)nc3ccccc3c12	-41.2% (active)
CC(C)c1[nH]nc2c(NCc3ccc(-c4ccccn4)cc3)nc(SCCN)nc12	-60.3% (active)
N=c1nc(N2CCCCC2)cc(N)n1O	97.1%
CN1CCN(Cc2ccc(NC(=O)c3cncc(C#Cc4ccc(N)nc4)c3)cc2C(F)(F)F)CC1	-8.99% (active)

SMILES	growth
COc1ccc(CN2C(=O)/C(=C\c3cc(OC)c(OC)c(OC)c3)c3ccccc32)cc1	5.64% (active)
Cn1c2c(c(=O)[nH]c1=O)NC1=C(C(=O)c3ccccc31)C1(C=C(O)c3ccccc31)N2 (configuration not stated)	100%
CC/C(=C(/c1ccc(Cl)cc1)c1ccc(OCCN2CCOCC2)cc1)c1ccccc1	91%
COC(=O)C[Se]C(=O)Cc1c(C)n(C(=O)c2ccc(Cl)cc2)c2ccc(OC)cc12	-18.4% (active)
Cc1ccc2c(c1)C(=O)/C(=C/c1ncc([N+](=O)[O-])n1C)O2	52.4%
Nc1[nH]c(=S)nc2oc(-c3ccccc3)c(-c3ccccc3)c12	98.8%
Cn1cc(CC2CC(=O)N(c3ccccc3)C2=O)sc1=NC(=O)c1ccccc1 (configuration not stated)	99.8%
CC1(C)CC(=O)C2=C(C1)OC(C(=O)c1ccccc1)C2c1cccc(Oc2ccccc2)c1 (configuration not stated)	33%
C=C[Si](OC(C)=O)(OC(C)=O)OC(C)=O	109%
CN(C)CC(=O)c1ccc2cc(Br)c3ccccc3c2c1	72.1%
COc1ccccc1N=Nc1c(O)ccc2cc(S(=O)(=O)O)ccc12	111%
CC[C@]12CC(C(=O)OC)=C3Nc4ccccc4[C@@]34CCN(C14)[C@@H]1c3cc4c(cc3O[C@@H]1[C@H]2O)NC1=C(C(=O)OC)C[C@@]2(CC)C3N(CC[C@@]143)C[C@H]1O[C@H]12 (some centres not stated)	-35.7% (active)
COc1ccccc1NC(=O)c1cc2cc(Br)ccc2cc1O	-9.27% (active)
CN(C)c1ccc(-c2cc(-c3cccc(NS(C)(=O)=O)c3)nc(N)c2C#N)cc1	-20.1% (active)
CCCCCCOc1ccc(/C=N/Nc2cc(C)nc3ccc(Cl)cc23)cc1	-56.7% (active)
O=C(NC1C(O)OC(CO)C(O)C1O)NS(=O)(=O)c1ccc(Cl)cc1 (configuration not stated)	108%
CCOC(=O)c1c(Nc2ccccc2)nn2c(N)c(C#N)c(-c3ccccc3)nc12	62.4%
CCOC(=O)c1ccc2nc(-c3c(C)nn(-c4ccccc4)c3N3CCOCC3)[nH]c2c1	105%
